About 7,900 targets were measured; listed, in parts, are those with a hit and a random draw of the rest. About 0.6% of all pairs of compound and target were hits.

Chain of UniProt Q7Z7G8 (Q7Z7G8 whole entry, looked up): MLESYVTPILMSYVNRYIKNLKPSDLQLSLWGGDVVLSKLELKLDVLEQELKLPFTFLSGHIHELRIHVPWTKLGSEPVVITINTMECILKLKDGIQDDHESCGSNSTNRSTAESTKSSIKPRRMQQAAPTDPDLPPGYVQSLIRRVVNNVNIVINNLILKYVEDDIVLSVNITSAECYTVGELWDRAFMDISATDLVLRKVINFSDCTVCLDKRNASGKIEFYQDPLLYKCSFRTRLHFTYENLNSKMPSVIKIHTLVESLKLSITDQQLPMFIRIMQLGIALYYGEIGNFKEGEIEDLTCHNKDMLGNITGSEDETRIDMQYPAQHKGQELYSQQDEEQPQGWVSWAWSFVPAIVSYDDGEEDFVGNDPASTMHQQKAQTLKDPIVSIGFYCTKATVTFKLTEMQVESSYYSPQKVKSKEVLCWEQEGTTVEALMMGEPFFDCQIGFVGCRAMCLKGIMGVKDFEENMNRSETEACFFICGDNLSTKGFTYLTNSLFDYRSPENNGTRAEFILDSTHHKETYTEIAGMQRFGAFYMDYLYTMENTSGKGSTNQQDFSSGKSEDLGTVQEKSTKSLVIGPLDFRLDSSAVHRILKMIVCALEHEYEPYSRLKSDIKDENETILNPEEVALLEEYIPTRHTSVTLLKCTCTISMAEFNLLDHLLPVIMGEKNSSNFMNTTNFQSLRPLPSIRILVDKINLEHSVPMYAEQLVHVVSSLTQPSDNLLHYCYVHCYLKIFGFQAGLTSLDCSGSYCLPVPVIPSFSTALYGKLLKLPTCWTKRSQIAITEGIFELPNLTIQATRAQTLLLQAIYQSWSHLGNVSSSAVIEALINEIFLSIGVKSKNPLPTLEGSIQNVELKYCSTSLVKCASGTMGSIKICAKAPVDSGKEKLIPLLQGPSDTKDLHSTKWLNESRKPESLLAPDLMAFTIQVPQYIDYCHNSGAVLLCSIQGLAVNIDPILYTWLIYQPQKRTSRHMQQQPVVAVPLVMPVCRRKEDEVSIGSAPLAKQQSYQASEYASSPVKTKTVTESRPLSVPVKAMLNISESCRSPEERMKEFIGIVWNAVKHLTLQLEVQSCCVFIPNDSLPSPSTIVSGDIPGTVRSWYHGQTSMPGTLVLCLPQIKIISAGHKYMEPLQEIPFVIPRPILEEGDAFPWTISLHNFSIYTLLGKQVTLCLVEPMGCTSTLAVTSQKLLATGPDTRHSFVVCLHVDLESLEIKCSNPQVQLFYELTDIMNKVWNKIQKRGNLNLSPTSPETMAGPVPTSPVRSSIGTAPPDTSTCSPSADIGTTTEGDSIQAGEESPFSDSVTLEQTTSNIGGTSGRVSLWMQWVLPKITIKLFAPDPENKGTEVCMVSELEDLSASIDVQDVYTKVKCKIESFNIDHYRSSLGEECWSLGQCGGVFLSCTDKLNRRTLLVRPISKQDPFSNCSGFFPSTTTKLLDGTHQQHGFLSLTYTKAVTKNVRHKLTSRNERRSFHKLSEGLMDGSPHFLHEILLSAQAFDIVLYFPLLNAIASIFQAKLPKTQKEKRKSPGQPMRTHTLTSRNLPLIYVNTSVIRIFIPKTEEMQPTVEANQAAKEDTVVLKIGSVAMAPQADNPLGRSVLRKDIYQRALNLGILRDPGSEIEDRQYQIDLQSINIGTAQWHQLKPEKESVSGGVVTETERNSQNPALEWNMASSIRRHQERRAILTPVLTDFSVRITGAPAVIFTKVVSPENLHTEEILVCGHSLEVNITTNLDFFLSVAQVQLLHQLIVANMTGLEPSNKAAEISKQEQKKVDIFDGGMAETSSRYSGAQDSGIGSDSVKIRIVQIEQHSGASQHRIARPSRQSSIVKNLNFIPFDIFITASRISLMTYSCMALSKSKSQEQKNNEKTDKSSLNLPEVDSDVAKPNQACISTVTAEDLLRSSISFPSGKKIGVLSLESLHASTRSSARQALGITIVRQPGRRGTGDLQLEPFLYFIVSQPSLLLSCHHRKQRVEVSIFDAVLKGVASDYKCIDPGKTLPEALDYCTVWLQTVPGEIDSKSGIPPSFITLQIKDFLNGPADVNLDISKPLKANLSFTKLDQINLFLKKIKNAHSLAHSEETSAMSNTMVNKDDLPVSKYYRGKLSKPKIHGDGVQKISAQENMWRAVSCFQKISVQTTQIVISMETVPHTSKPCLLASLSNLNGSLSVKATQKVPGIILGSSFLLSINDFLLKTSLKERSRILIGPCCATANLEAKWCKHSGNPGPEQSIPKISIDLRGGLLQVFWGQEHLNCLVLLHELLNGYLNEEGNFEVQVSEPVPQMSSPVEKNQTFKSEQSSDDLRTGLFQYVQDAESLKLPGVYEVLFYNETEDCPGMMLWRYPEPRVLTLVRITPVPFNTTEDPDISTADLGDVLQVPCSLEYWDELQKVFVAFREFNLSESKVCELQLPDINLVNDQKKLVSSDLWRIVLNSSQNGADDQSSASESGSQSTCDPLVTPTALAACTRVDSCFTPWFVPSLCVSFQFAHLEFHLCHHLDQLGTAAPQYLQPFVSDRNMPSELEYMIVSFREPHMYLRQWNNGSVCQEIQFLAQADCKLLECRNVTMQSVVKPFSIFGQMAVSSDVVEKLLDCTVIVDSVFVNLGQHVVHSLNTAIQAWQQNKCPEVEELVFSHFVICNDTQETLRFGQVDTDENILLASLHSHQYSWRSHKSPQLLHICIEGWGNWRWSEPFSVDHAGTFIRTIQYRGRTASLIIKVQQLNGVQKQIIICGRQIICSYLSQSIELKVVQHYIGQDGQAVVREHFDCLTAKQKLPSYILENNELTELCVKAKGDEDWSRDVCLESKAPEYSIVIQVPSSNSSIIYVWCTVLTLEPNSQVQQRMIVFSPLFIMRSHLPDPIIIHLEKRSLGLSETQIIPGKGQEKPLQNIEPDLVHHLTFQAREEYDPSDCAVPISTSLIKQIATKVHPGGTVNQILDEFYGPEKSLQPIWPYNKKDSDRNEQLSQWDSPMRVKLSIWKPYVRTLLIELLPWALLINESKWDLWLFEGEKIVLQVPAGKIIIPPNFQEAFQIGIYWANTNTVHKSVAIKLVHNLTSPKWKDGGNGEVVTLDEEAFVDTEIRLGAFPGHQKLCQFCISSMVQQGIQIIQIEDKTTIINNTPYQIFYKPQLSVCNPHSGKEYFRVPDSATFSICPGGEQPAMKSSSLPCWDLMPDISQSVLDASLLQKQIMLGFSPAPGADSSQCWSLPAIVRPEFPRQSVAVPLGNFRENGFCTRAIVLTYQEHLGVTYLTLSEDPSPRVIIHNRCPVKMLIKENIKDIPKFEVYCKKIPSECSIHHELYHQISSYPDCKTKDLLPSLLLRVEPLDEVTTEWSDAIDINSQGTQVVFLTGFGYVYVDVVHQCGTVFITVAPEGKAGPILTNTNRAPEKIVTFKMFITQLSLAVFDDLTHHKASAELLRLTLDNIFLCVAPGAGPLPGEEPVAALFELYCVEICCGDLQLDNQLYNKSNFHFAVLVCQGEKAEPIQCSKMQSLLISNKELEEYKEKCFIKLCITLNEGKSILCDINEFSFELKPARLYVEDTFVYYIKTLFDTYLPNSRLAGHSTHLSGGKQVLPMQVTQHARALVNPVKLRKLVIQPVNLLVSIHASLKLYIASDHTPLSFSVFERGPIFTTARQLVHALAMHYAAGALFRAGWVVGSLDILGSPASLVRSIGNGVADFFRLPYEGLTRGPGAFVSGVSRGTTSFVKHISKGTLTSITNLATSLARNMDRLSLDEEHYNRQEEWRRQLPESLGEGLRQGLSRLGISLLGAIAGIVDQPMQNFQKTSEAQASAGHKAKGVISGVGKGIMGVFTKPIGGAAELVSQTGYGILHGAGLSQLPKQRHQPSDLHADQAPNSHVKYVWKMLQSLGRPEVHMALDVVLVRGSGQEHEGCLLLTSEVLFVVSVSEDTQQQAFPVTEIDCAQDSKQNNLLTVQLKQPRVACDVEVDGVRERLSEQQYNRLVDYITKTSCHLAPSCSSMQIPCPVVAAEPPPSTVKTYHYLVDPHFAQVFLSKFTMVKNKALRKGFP
Chain of UniProt P98170 (P98170 whole entry, looked up): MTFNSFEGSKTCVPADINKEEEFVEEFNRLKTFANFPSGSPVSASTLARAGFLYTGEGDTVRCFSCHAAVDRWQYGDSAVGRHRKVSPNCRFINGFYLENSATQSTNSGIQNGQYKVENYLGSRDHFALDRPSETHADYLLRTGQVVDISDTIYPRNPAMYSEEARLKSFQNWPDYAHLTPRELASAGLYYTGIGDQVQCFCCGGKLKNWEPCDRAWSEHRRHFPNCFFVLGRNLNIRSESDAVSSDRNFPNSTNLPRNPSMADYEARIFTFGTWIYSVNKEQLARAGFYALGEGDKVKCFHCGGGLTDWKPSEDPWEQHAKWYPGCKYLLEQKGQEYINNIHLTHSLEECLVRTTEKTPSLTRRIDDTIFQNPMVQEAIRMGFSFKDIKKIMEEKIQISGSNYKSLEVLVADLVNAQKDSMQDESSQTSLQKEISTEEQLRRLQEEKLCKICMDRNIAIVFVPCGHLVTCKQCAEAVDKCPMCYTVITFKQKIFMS
Chain of UniProt Q9UBK9 (Q9UBK9 whole entry, looked up): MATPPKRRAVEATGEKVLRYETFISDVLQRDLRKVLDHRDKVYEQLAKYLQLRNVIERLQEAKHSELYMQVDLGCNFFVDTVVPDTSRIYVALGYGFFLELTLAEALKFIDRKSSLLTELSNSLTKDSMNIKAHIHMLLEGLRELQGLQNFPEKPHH
Chain of UniProt A6NHL2 (A6NHL2 whole entry, looked up): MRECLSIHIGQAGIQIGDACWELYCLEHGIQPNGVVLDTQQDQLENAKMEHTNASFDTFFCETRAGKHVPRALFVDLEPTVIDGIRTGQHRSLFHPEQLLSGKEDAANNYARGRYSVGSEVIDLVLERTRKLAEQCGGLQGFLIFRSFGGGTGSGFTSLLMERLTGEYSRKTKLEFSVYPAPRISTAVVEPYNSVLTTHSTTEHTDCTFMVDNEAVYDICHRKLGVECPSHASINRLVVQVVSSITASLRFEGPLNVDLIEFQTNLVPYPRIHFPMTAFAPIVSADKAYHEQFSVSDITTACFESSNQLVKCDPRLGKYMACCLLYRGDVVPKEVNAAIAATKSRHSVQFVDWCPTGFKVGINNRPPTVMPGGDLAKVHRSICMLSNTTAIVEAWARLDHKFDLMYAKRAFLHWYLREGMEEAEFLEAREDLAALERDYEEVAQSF

Compound in one assay: Cc1nc(Nc2ncc(C(=O)Nc3c(C)cccc3Cl)s2)cc(N2CCN(CCO)CC2)n1 [dasatinib]
Nature of the assay: log2 fold change, soluble protein after heating vs DMSO (PISA); higher = thermal stabilisation; K562 cells, 10 uM, 30 min; active = over 0.2 and 3.5 SD of the protein, either way, in both replicates (recomputed). Summed up: (§1)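 Quantification of soluble protein used TMTpro 16plex LC-MS/MS, with channel sums equalised. Samples were the supernatant after 21,000xg for 90 min of pooled aliquots from K562 cells (2×10^6 cells/mL) treated with 10 μM compound for 30 min, heated for 3 min over 48°C-58°C, and extracted in PBS with 0.5% NP-40 at 4°C. Values, from duplicates, describe thermal stability against control samples on a log2 fold-change scale.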
Take TUBAL3 (UniProt A6NHL2): the log2 fold change was 0.051 (inactive).
For TMEM8A (UniProt Q9HCN3), the log2 fold change was -0.409 (inactive).
UXT isoform 2 (UniProt Q9UBK9): the log2 fold change was -0.033 (inactive).
Turning to TMEM219 (UniProt Q86XT9), the log2 fold change is -0.11 (inactive).
Consider VPS35L (UniProt Q7Z3J2), for which the log2 fold change was -0.056 (inactive).
On to VPS13B (UniProt Q7Z7G8), for which the log2 fold change was 0.047 (inactive).
For the target XIAP (UniProt P98170), the log2 fold change is -0.027 (inactive).
VPS51 (UniProt Q9UID3): the log2 fold change is -0.126 (inactive).

Compound in a further assay: Cc1ncc(-c2ccnc(Nc3ccc(S(C)(=O)=O)cc3)n2)n1C(C)C
The description is as above. Summed up: as §1
As for UBIAD1 (UniProt Q9Y5Z9), the log2 fold change was -0.004 (inactive).
Same read-out and setting: next, TMEM41A (UniProt Q96HV5): -0.049 (inactive); TRIM23 (UniProt P36406): 0.088 (inactive).
Take TXNL4B (UniProt Q9NX01): the log2 fold change is 0.01 (inactive).
Still for that read-out and setting: next, TSPAN13 (UniProt O95857): -0.095 (inactive).
Same read-out and setting: next, UNC119B (UniProt A6NIH7): 0.173 (inactive).
Take TUT4 (UniProt Q5TAX3): the log2 fold change is -0.116 (inactive).
With VKORC1 (UniProt Q9BQB6), the log2 fold change was -0.013 (inactive).
Same read-out and setting: next, UBAP2L (UniProt F8W726): -0.109 (inactive); WASH2P (UniProt Q6VEQ5): 0.01 (inactive).
Regarding TMEM184C (UniProt Q9NVA4), the log2 fold change was -0.009 (inactive).
For the target VWA3B isoform 6 (UniProt Q502W6), the log2 fold change is -0.129 (inactive).
Turning to UBE2J1 (UniProt Q9Y385), the log2 fold change was -0.189 (inactive).
Take TMEM268 isoform 3 (UniProt Q5VZI3): the log2 fold change is 0.165 (inactive).
On to UFM1 isoform 2 (UniProt P61960), for which the log2 fold change was 0.002 (inactive).
Regarding TMEM106B (UniProt Q9NUM4), the log2 fold change is -0.007 (inactive).
With UBE2D1 (UniProt P51668), the log2 fold change was -0.074 (inactive).
As to VPS37A (UniProt Q8NEZ2), the log2 fold change is -0.039 (inactive).
On the same count and under the same terms, the same measure for XRCC6 (UniProt P12956): -0.07 (inactive); for UBXN10 (UniProt Q96LJ8): -0.098 (inactive).
For the target TXNIP (UniProt Q9H3M7), the log2 fold change was -0.264 (inactive).
For the target WEE1 (UniProt P30291), the log2 fold change was 0.311 (inactive).
In the case of TRABD (UniProt Q9H4I3), the log2 fold change is -0.093 (inactive).
Regarding TMEM164 (UniProt Q5U3C3), the log2 fold change was 0.037 (inactive).
Take TRIM44 (UniProt Q96DX7): the log2 fold change is 0.026 (inactive).
Consider TUBAL3 (UniProt A6NHL2), for which the log2 fold change was -0.029 (inactive).
The same measure, in the same setting: next, TMEM8A (UniProt Q9HCN3): 0.019 (inactive); TRIM4 (UniProt Q9C037): 0.058 (inactive).
Still for that read-out and setting: the same measure for UXT isoform 2 (UniProt Q9UBK9): 0.001 (inactive); for TMEM9B (UniProt Q9NQ34): -0.015 (inactive); for TMEM219 (UniProt Q86XT9): 0.032 (inactive).
For the target VPS35L (UniProt Q7Z3J2), the log2 fold change is -0.123 (inactive).
Turning to VPS13B (UniProt Q7Z7G8), the log2 fold change was -0.004 (inactive).
Regarding TMEM179B (UniProt Q7Z7N9), the log2 fold change is -0.013 (inactive).
Regarding XIAP (UniProt P98170), the log2 fold change is -0.288 (inactive).
As to VPS51 (UniProt Q9UID3), the log2 fold change is -0.042 (inactive).

(Values after the supplement of paper PMC10849652.)
